According to PubChem BioAssay AID686978 (National Center for Advancing Translational Sciences (NCATS), 2013):
The campaign covered roughly 420,000 compounds. About 64,000 (15%) were called active. Not shown: some 27% with an inconclusive outcome. Calls follow the shape of the dose curve; as a rule, active = well fitted inhibition curve with a large enough effect; inconclusive = small, poorly fitted or top-dose-only effect; inactive = flat fitted curve, though single readings scatter. These entries were drawn from the full list. Peptide text beside a SMILES is read from it.

experiment: qHTS for Inhibitors of human tyrosyl-DNA phosphodiesterase 1 (TDP1): qHTS in cells in absence of CPT; conditions: DT40 Tdp1-/- hTDP1 cells, no CPT, ATP luminescence, 48 h; activity change, negative = growth inhibition: at 46.2 µM (top of the series); also: nearly all actives have a fitted effect of over 55% in size
Method in brief: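 Cells were dispensed at 400 per well, compounds added by pin tool, plates incubated ≥48 hr at 37 °C, then CellTiter-Glo added for 30 min at room temperature before luminescence reading. Line: DT40 Tdp1-/- complemented with hTDP1; camptothecin omitted.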
% is scaled to controls: 0 for no effect and ±100 for the full control effect; potency is read from the fitted curve at half-maximal effect.

SMILES	activity change, negative = growth inhibition	Potency
Cc1nc(N)sc1N=Nc1c(C)n(C)n(-c2ccccc2)c1=O	-17.5% (inactive)	–
Cc1cccc(OCCNC(=S)NC(=O)c2cccnc2)c1	-8.96% (inactive)	–
CC(C)Cn1c(N)c(C(=O)COC(=O)CN2C(=O)C3CC=CCC3C2=O)c(=O)n(C)c1=O (stereo unspecified)	–	9.2 µM (active)
CCc1nnc(NC(=O)c2cc(S(=O)(=O)N3CCCCC3)ccc2C)s1	26% (inactive)	–
Cc1c(Cl)cccc1NC(=O)CCS(=O)(=O)c1ccc2c(c1)oc(=O)n2C	-28.5% (inactive)	–
Cc1ccc(S/C(=N\S(=O)(=O)c2ccc(Cl)cc2)c2ccccc2)cc1	–	10.3 µM (active)
Cc1ccc(NC(=O)Cn2cnc3nc4c(cc3c2=O)CCCC4)cc1Cl	2.29% (inactive)	–
CCOc1cc2[nH]c(=S)n(CCN3CCCCC3C)c(=O)c2cc1OCC (stereo unspecified)	-22.3% (inactive)	–
O=C(COC(=O)c1ncc(Cl)c(Cl)c1Cl)NCc1cccs1	9.23% (inactive)	–
CC(=O)c1cnc(SCC(=O)O)nc1C	-22.3% (inactive)	–
COc1ccc(NC(=O)COC(=O)c2ccc(NS(=O)(=O)/C=C/c3ccccc3)cc2)cc1	-29.2% (inactive)	–
CCC1CCCCN1C(=O)Cn1c(=O)n(CCCCCC(=O)NCc2ccccc2)c(=O)c2sccc21 (stereo unspecified)	–	13 µM (active)
NCCCNCCCCN(CCCN)/[N+]([O-])=N/O	–	13.3 µM (active)
Cc1ccc(S(=O)(=O)NC2CCCCCC2)cc1C(N)=O	-16.7% (inactive)	–
Cc1ccc(-c2csc(C(C#N)=C(O)CN3CCN(C(=O)c4ccco4)CC3)n2)cc1	-14% (inactive)	–
CCN1CCN(CCCNC(=O)c2ccc3c(c2)sc2nc(-c4ccc(OC)cc4)cn23)CC1	–	1.3 µM (active)
CCCCNC(=O)CCn1nc(-c2ccc(Cl)cc2)ccc1=O	-2.25% (inactive)	–
CCOc1ccc(NC(=O)c2ccccc2NS(C)(=O)=O)cc1	–	18.4 µM (active)
COc1ccc(/C=C/C(=O)c2ccc(NS(=O)(=O)c3ccc(C)cc3)cc2)cc1O	–	20.6 µM (active)
CCN(CC(=O)Nc1ccc(NC(C)=O)cc1)C(=O)C1CC(=O)N(c2ccc3c(c2)OCCO3)C1 (stereo unspecified)	-28.8% (inactive)	–
Nc1ccc(Oc2ccc(Cl)cc2)cc1	-10.6% (inactive)	–
CCc1ccccc1NC(=O)CSc1nnc([C@@H](NC(=O)OC(C)(C)C)C(C)CC)o1 (stereo partly specified)	-10% (inactive)	–
Cc1cc(C)cc(NC(=O)C2CCCN(S(=O)(=O)c3ccc4[nH]c(=O)ccc4c3)C2)c1 (stereo unspecified)	-5.14% (inactive)	–
COC(=O)c1ccc(CN2CCCC(C(=O)Nc3cccc(-n4cnnn4)c3)C2)cc1 (stereo unspecified)	–	16.4 µM (active)
CC(C)C(=O)NC(=S)Nc1ccccc1F	-0.205% (inactive)	–
CCOC(=O)c1oc2c(CN3CCN(C)CC3)c(O)ccc2c(=O)c1-c1ccc(Br)cc1	-6.83% (inactive)	–

SMILES	activity change, negative = growth inhibition	Potency
O=c1[nH]c(NCCO)nnc1Cc1ccc(Cl)cc1	-10.1% (inactive)	–
C/C=C/C=C/C(=O)OCC(=O)Nc1ccc(Cl)cc1	-27.7% (inactive)	–
O=C(c1ccc2c(c1)OCO2)N1CCNc2ccccc2C1	-12.9% (inactive)	–
O=C(NCN1CCN(CCO)CC1)c1cnccn1	-12.6% (inactive)	–
CCN(CC)C(=O)CSc1nnc(CNc2ccc(F)cc2)n1Cc1ccco1	0.469% (inactive)	–
CCCNC(=S)N1CCC(NC(=O)c2ccc(OC)cc2)CC1	-23% (inactive)	–
Cc1ccc(N(C(=O)CNC(=O)c2ccco2)C(C(=O)NC2CCCC2)c2ccncc2)cc1 (stereo unspecified)	-6.22% (inactive)	–
Cc1csc(=O)n1CCC(=O)OCC(=O)NNC(=O)c1ccc(Br)cc1	-14.1% (inactive)	–
CC(OC(=O)c1c(F)cccc1F)C(=O)NCCC1=CCCCC1 (stereo unspecified)	-21.2% (inactive)	–
CCN(CC)CCn1c(=S)[nH]c2ncccc2c1=O	1.26% (inactive)	–
C=CCOC(=O)C1=C(C)N=C2SCCC(=O)N2C1/C=C/c1ccccc1OC (stereo unspecified)	-1.5% (inactive)	–
COc1ccc(-c2cc(C(=O)NC(Cc3c[nH]c4ccccc34)C(=O)O)c(C)o2)cc1OC (stereo unspecified)	–	29.1 µM (active)
CCOC(=O)C1=CN(Cc2ccc(Br)cc2)S(=O)(=O)NC1C (stereo unspecified)	-1.97% (inactive)	–
CC[C@H](C)CCCCC(=O)N[C@@H](CCN)C(=O)N[C@H](C(=O)N[C@@H](CCN)C(=O)N[C@H]1CCNC(=O)[C@H]([C@@H](C)O)NC(=O)[C@H](CCN)NC(=O)[C@H](CCN)NC(=O)[C@H](CC(C)C)NC(=O)[C@@H](CC(C)C)NC(=O)[C@H](CCN)NC1=O)[C@@H](C)O (HELM PEPTIDE1{[CC[C@H](C)CCCCC(=O)[*:2]].[Dab].T.[Dab].[Dab].[Dab].[dL].L.[Dab].[Dab].T}$PEPTIDE1,PEPTIDE1,5:R3-11:R2$$$V2.0)	-2.38% (inactive)	–
O=c1c(-c2ccccc2Cl)c[nH]n1-c1ccccc1	-25.4% (inactive)	–
COc1ccc(S(=O)(=O)N(C)C[C@H]2Oc3c(NC(=O)Nc4ccc5c(c4)OCO5)cccc3C(=O)N([C@H](C)CO)C[C@@H]2C)cc1	–	20.6 µM (active)
COc1ccc(C(=O)Nc2ccc(N3CCC(C)CC3)cc2)cc1Br	-28% (inactive)	–
CCOc1cccc(=O)c2c(C)n(CC3CCCO3)c(C)c12 (stereo unspecified)	-21.8% (inactive)	–
CCc1nc2sc3c(Cl)ncnc3c2c2c1CCCC2	16.2% (inactive)	–
CCC(Cc1ccccc1)NC(=O)C1CCCCC1 (stereo unspecified)	-2.07% (inactive)	–
COc1cc(/C=C/c2ccc(/C=C/c3cc(OC)c(OC)c(OC)c3)cc2)cc(OC)c1OC	-25.1% (inactive)	–
CC(=O)c1c(C)[nH]c(C(=O)OCC(=O)Nc2sc3c(c2C#N)CCCC3)c1C	–	16.4 µM (active)
CCN(CC)S(=O)(=O)c1ccc(N2CC(C(=O)NCc3cccnc3)CC2=O)cc1 (stereo unspecified)	-13.1% (inactive)	–
O=c1oc2ccccc2c(CNc2ccccc2)c1[N+](=O)[O-]	4.23% (inactive)	–
COc1ccc(CCNC(=O)CN(c2ccccc2)S(C)(=O)=O)cc1OC	9.69% (inactive)	–
Cc1ccc(NC(=O)COc2ccc(/C=N\NC(=O)c3cccnc3)cc2)cc1C	-4.49% (inactive)	–

SMILES	activity change, negative = growth inhibition	Potency
Oc1ccc(Cl)c2c1CCC2	-27% (inactive)	–
CC1=C(C/C=C(\C)CCCC(C)CCCC(C)CCCC(C)C)C(=O)c2ccccc2C1=O (stereo unspecified)	-7.3% (inactive)	–
CCCOc1cc(C)c(S(=O)(=O)n2nnc3ccccc32)cc1C	-14.5% (inactive)	–
CCC(=O)Nc1sc(C(=O)Nc2ccccc2)c(C)c1C(=O)OC	-26.8% (inactive)	–
COc1ccc(S(=O)(=O)N2CCC(C(=O)N3CCOCC3)CC2)cc1OC	-12% (inactive)	–
COc1ccc(C(C)(NC(C)=O)c2nc(-c3ccc(S(C)(=O)=O)cc3)cs2)cc1 (stereo unspecified)	-20.1% (inactive)	–
O=C(c1cccs1)c1cn(CCOc2ccc(Cl)cc2)c2ccccc12	–	7.31 µM (active)
COc1ccc(CCNC(=O)CSc2nnc3ccc(-c4ccncc4)nn23)cc1	3.54% (inactive)	–
Nc1c(-c2ccccc2)nnn1Cc1ccccc1	-3.82% (inactive)	–
Cc1ccc(-c2nc(C#N)c(NCCCn3ccnc3)o2)cc1	-27.6% (inactive)	–
O=C(CN1CCCSc2ccccc21)N1CCN(S(=O)(=O)c2cccc(F)c2)CC1	–	7.31 µM (active)
Cc1cccc(NC(=O)CSc2nnc(-c3ccco3)o2)c1	4.91% (inactive)	–
CCOC(=O)c1cccc(NC(=O)c2cc(CN3CCCC3)on2)c1	0.305% (inactive)	–
CCCC(=O)NC(C)C(c1cccs1)N1CCN(c2ccccc2)CC1 (stereo unspecified)	-22.2% (inactive)	–
C[C@H]1Cn2cnc(C(=O)N[C@H](C)c3ccccc3)c2C(=O)N1	-13.3% (inactive)	–
Cc1ccc(SCCC(=O)NCc2ccccn2)cc1	4.23% (inactive)	–
CCn1cc(C(=O)N2CCN(c3cc(C)ccc3C)CC2)c(=O)c2cc(S(=O)(=O)N(C)C3CCCCC3)ccc21	–	18.4 µM (active)
O=C(N[C@H]1C/C=C\C(c2cccc(F)c2)N(Cc2ccccc2)C(=O)C1)OCC1c2ccccc2-c2ccccc21 (stereo partly specified)	–	20.6 µM (active)
CCOC(=O)C1CCN(C(=O)C2(NC(=O)Nc3cccc(F)c3)CCCCC2)CC1	-24.2% (inactive)	–
CNN/C(N=Cc1ccc([N+](=O)[O-])s1)=N\S(=O)(=O)c1cc(C)c(Cl)cc1SCc1ccccc1	–	1.3 µM (active)
O=C(Cn1ccc([N+](=O)[O-])n1)NCc1cccs1	-15% (inactive)	–
C[C@@H]1CC2=C(C(=O)OC(C)(C)O2)[C@@H](C2CC2)O1	-9.87% (inactive)	–
CNC(=S)NNC(=O)c1sccc1OCc1ccccc1	4.06% (inactive)	–
c1ccc(CNc2ncncc2-c2cccnc2)cc1	-3.74% (inactive)	–
COCCN(Cc1cc2cc3c(cc2nc1Cl)OCO3)C(=O)c1cccc(C)c1	–	16.4 µM (active)
NC(=O)CSc1nnc(NC(=O)c2ccc3ccccc3c2)s1	-2.45% (inactive)	–

SMILES	activity change, negative = growth inhibition	Potency
CCN(CC)CCN(C(=O)c1cccc([N+](=O)[O-])c1)c1nc2ccc(OC)cc2s1	-6% (inactive)	–
COc1cccc(OC)c1C(=O)Nc1ccc(N2CCCCC2)cc1	-2.14% (inactive)	–
CN(C)NC(=O)c1csnc1-c1c(Cl)cccc1Cl	-14.2% (inactive)	–
O=C(CSc1nccn1-c1ccc(F)cc1)Nc1cccc2ccccc12	–	14.6 µM (active)
CN(c1ccccc1)S(=O)(=O)c1ccc(C(=O)NCc2cccnc2)cc1	-40.5% (inactive)	–
O=C(c1cccc(N2CCCC2=O)c1)N1CCOCC1	-0.431% (inactive)	–
N#C/C=C(/c1ccc(F)cc1)N1CCOCC1	-5.74% (inactive)	–
CC1CCN(c2ccc3c(c2)S(=O)(=O)c2cc(C(=O)O)ccc2C3=O)CC1	-0.649% (inactive)	–
Cc1nn(C(=O)c2c(F)cccc2F)c(C)c1S(=O)(=O)N1CCOCC1	1.73% (inactive)	–
CC1CCc2c(nc3ncnn3c2Nc2ccc(OC(F)(F)F)cc2)C1 (stereo unspecified)	–	20.6 µM (active)
CCOC(=O)c1ccc(NC(=O)c2cc(=O)[nH]c3ccccc23)cc1	-22.2% (inactive)	–
CC(C)CNC(=O)c1cc(-c2ccc(Br)cc2)on1	-14.2% (inactive)	–
O=C(CCN1C(=O)C2CCCCC2C1=O)Nc1ccc(OC(F)F)cc1 (stereo unspecified)	-2.98% (inactive)	–
COc1cc(Cl)c(S(=O)(=O)n2cnc(C)c2)cc1Cl	-1.08% (inactive)	–
Cc1ccc(S(=O)(=O)N2CCN(C(=O)CCC(=O)NC3CCCc4ccccc43)CC2)cc1 (stereo unspecified)	-21.4% (inactive)	–
Cc1ccc(CN2CCN(Cc3cccc(C)n3)CC2CCO)cc1 (stereo unspecified)	-6.22% (inactive)	–
COc1ccccc1OCC(O)CN1CCOCC1 (stereo unspecified)	-2.17% (inactive)	–
CN(C)Cc1c(O)ccc2c(=O)c(-c3ccccc3Cl)coc12	-2.51% (inactive)	–
CCN1C(=O)[C@H]2[C@@H](c3ccccc3)N[C@]3(CCCN(Cc4ccc(C)cc4)C3=O)[C@H]2C1=O	-5.24% (inactive)	–
COc1ccc(NC(=O)CSCc2ccc([N+](=O)[O-])cc2)cc1OC	-29.2% (inactive)	–
CC(C)CCC(=O)Nc1cc(S(=O)(=O)N2CCOCC2)ccc1N1CCCC1	6.5% (inactive)	–
COc1cccc(OC)c1C(=O)Nc1c(C(=O)N2CCN(c3ccccn3)CC2)oc2ccccc12	–	25.9 µM (active)
Cc1ccc(OCC(=O)N/N=C\c2ccco2)c(C)c1	-9.09% (inactive)	–
